Assay outcomes: PubChem, several laboratories
Most compounds without a hit are left out; they make up all but 4.9% or so of the library.
tim23-1 inh: growth inhibitors of tim23-1 mutant yeast | actives 1.3% (n = 330,000) | inhibition, % at 20 µM | S. cerevisiae tim23-1 growth, BacTiter-Glo luminescence, 24 h | AID 463212;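 active = growth inhibition of the mutant yeast at or above 50%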;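 note: temperature-sensitive mutant grown at 25 °C; plate controls were DMSO-treated mutant yeast for no effect and medium wells lacking yeast for full effect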
NLRP3 yeast inh: inhibitors of NALP3 inflammasome in yeast; actives 0.39% (n = 330,000); AID 2825; Yeast reconstituted NLRP3/ASC/caspase-1, beta-gal luminescence, 24 h; inhibition, % at 10 µM;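 active = inhibition of 50% or more; inactive = inhibition below 50%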;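 note: plate controls were induced DMSO wells for no effect and uninduced yeast grown without galactose for full effect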
TIM10 inh: growth inhibitors of TIM10 yeast strain | S. cerevisiae TIM10 strain growth, BacTiter-Glo luminescence, 24 h | inhibition, % at 10 µM | actives 1.4% (n = 330,000);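 active = inhibition of 40% or more at the single tested concentration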;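 note: wild-type TIM10 isogenic control strain grown at permissive 25 °C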
SKKanGAS inh: SKKanGAS growth inhibition; S. pyogenes SKKanGAS, kanamycin growth, BacTiter-Glo, 6 h; inhibition, % at 7.5 µM; actives 1.3% (n = 300,000); AID 1662;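 active = mean replicate score, as percent of positive control median, at least 50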;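 note: strain carries kanamycin resistance gene driven by streptokinase promoter and grows in 40 µg/ml kanamycin; loss of luminescence reflects streptokinase promoter inhibition or plain growth inhibition; 0% = median of DMSO wells and 100% = positive control at its reference dose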
tim10-1 inh: tim10-1 yeast growth inhibition. S. cerevisiae tim10-1 ts strain growth, BacTiter-Glo, 24 h. inhibition, % at 20 µM. actives 2.2% (n = 330,000). AID 463190;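 active = inhibition of at least 40%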;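 note: mutant grown at 25 °C; 0% = DMSO wells with yeast and 100% = wells holding no yeast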
NALP1 inh: NALP1 inhibition. AID 2071. actives 0.61% (n = 280,000). S. cerevisiae NALP1/ASC/caspase-1 growth, X-gal OD620, 72 h. inhibition, % at 10 µM; in the data active = inhibition mostly above about 24%, no sharp cut-off; inactive = mostly below about 32%
tim10-1 confirm: confirmation of tim10-1 mutant yeast growth inhibitors | inhibition, % at 20 µM | actives 56% (n = 7,400) | shares compounds with tim10-1 inh | S. cerevisiae tim10-1 ts strain growth, BacTiter-Glo, 24 h;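 active = inhibition of yeast growth at or above a set limit in either of two repeat tests at 20 µM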;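 note: tim10-1 mutant grown at permissive 25 °C to find synthetic lethal compounds; 0% = DMSO yeast wells and 100% = medium wells without yeast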
tim10 confirm: confirmation of TIM10 yeast growth inhibitors; shares compounds with TIM10 inh; S. cerevisiae tim10 strain growth, BacTiter-Glo luminescence, 24 h; inhibition, % at 10 µM; actives 63% (n = 4,600); AID 463215;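 active = inhibition of yeast growth at or above a set limit in either of two replicates at 10 µM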;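 note: this counterscreen used the strain with wild-type TIM10; 0% = yeast with DMSO and 100% = medium wells lacking yeast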
tim23-1 conf: tim23-1 yeast growth inhibition, confirmed; inhibition, % at 20 µM; shares compounds with tim23-1 inh; actives 83% (n = 4,400); S. cerevisiae tim23-1 growth, BacTiter-Glo luminescence, 24 h;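 active = inhibition above about 39% in either of two replicate wells at 20 µM, limit read from the data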;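 note: temperature-sensitive tim23-1 mutant grown at 25 °C; 0% = DMSO wells with yeast and 100% = medium wells without yeast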
* hit, by the source's call.

Cc1ccc(O)c(Sc2cc(C)ccc2O)c1 was read as tim23-1 inh 53*, NLRP3 yeast inh 27, TIM10 inh 27, SKKanGAS inh 9, tim10-1 inh 47*, NALP1 inh 3, tim10-1 confirm 28 and tim23-1 conf 45*.
For O=C(N/N=C\c1ccc([N+](=O)[O-])o1)C1COc2ccccc2O1 (configuration not stated) the results were tim23-1 inh 57*, NLRP3 yeast inh 16, TIM10 inh 31, SKKanGAS inh -6, tim10-1 inh 57*, NALP1 inh -10, tim10-1 confirm 49* and tim23-1 conf 42*.
O=C(CN1C(=O)NC2(CCCc3ccccc32)C1=O)c1ccccc1F (configuration not stated) was read as tim23-1 inh 19, NLRP3 yeast inh 12, TIM10 inh -3 and tim10-1 inh 12.
`CCOC(=O)N/N=C\c1ccc([N+](=O)[O-])s1` gave tim23-1 inh 87*, NLRP3 yeast inh 20, TIM10 inh 32, SKKanGAS inh -4, tim10-1 inh 53*, NALP1 inh 4, tim10-1 confirm 38* and tim23-1 conf 66*.
For O=C1CCCC(O)=C1Sc1cc(Cl)c(Cl)cc1Cl the results were tim23-1 inh 11, NLRP3 yeast inh 9, TIM10 inh 18, SKKanGAS inh 8 and tim10-1 inh 1.
For O=[N+]([O-])c1cc([N+](=O)[O-])c2cc3ccccc3nc2c1 the results were tim23-1 inh 69*, NLRP3 yeast inh 4, TIM10 inh 86*, SKKanGAS inh 15, tim10-1 inh 75*, NALP1 inh -4, tim10-1 confirm 42*, tim10 confirm 97* and tim23-1 conf 44*.
Screening O=C(O)C1Nc2ccc(Br)cc2C2C=CCC12 (configuration not stated) returned tim23-1 inh 5, NLRP3 yeast inh -1, TIM10 inh -8, SKKanGAS inh 10, tim10-1 inh 6 and NALP1 inh 0.
O=C(/C(=C/c1ccc(Cl)cc1)c1nc2ccccc2[nH]1)c1cccs1 was read as tim23-1 inh 51*, NLRP3 yeast inh 50, TIM10 inh 70*, SKKanGAS inh 0, tim10-1 inh 56*, NALP1 inh 16, tim10-1 confirm 39*, tim10 confirm 71* and tim23-1 conf -31.
For CCOC(=O)N1CCN(c2cc3[nH]c(=S)[nH]c3cc2F)CC1 the results were tim23-1 inh -9, NLRP3 yeast inh 6, TIM10 inh 3, SKKanGAS inh 0 and tim10-1 inh 10.
CC(=O)c1cccc(NC(=O)c2ccc([N+](=O)[O-])o2)c1 was read as tim23-1 inh 77*, NLRP3 yeast inh 16, TIM10 inh 47*, SKKanGAS inh 23, tim10-1 inh 65*, tim10-1 confirm 52*, tim10 confirm 46* and tim23-1 conf 72*.
Screening S=C(NNc1ccc2ccccc2c1)NC1CCCCC1 returned tim23-1 inh 52*, NLRP3 yeast inh 7, TIM10 inh 51*, SKKanGAS inh 16, tim10-1 inh 49*, NALP1 inh 6, tim10-1 confirm 53*, tim10 confirm 56* and tim23-1 conf 52*.
For CC(=O)Oc1ccc(Cl)cc1/C=C/c1ccc2ccccc2n1 the results were tim23-1 inh 28, NLRP3 yeast inh -2, TIM10 inh 23, SKKanGAS inh -7, tim10-1 inh -2 and NALP1 inh 20.
COc1ccc(/C(N)=N/OC(=O)CCC2CCCC2)cc1 was read as tim23-1 inh 65*, NLRP3 yeast inh 4, TIM10 inh 54*, SKKanGAS inh 5, tim10-1 inh 60*, NALP1 inh 5, tim10-1 confirm 56*, tim10 confirm 53* and tim23-1 conf 67*.
For COc1ccc(C2CC(c3ccc(Cl)cc3)=NN2C(=O)c2cccc([N+](=O)[O-])c2)cc1 (configuration not stated) the results were tim23-1 inh 29, NLRP3 yeast inh 18, TIM10 inh 13, SKKanGAS inh 19, tim10-1 inh 15 and NALP1 inh 8.
`COc1cccc(/C=C/C(=O)NNC(=O)c2ccco2)c1OC` gave tim23-1 inh 7, NLRP3 yeast inh 0, TIM10 inh 5 and tim10-1 inh 10.
`Cc1ccc(-c2nnc(N3CCN(C(=O)c4ccco4)CC3)c3ccccc23)cc1` gave tim23-1 inh 70*, NLRP3 yeast inh 25, TIM10 inh 53*, SKKanGAS inh 23, tim10-1 inh 61*, NALP1 inh -4, tim10-1 confirm 50*, tim10 confirm -12 and tim23-1 conf 63*.
`COc1ccc(CN(C)C(=O)CNC(=O)CNC(=O)c2ccc(Cl)cc2Cl)cc1F` gave tim23-1 inh 6, NLRP3 yeast inh -1, TIM10 inh -7, SKKanGAS inh -5, tim10-1 inh 18 and NALP1 inh 12.
For COc1ccc(-c2c([C@H]3[C@@H]4C=CCC[C@@]4(C)C(=O)N3Cc3ccccc3)ccc3ccccc23)cc1OC the results were tim23-1 inh 35, NLRP3 yeast inh -1, TIM10 inh 19, SKKanGAS inh 31, tim10-1 inh 29 and NALP1 inh 11.
`COc1ccc(/C=N/Nc2nc3ccccc3[nH]2)cc1OC` gave tim23-1 inh -20, NLRP3 yeast inh 8, TIM10 inh -19, SKKanGAS inh 3, tim10-1 inh 10 and NALP1 inh -11.
For CS(=O)(=O)c1ccc2nc(NC(=O)c3ccccc3)sc2c1 the results were tim23-1 inh 23, NLRP3 yeast inh 30, TIM10 inh 14, SKKanGAS inh 6, tim10-1 inh 23 and NALP1 inh 16.
Screening CCOC(=O)c1ccc(NC(=S)NC(=O)C2CCCC2)cc1 returned tim23-1 inh 58*, NLRP3 yeast inh 27, TIM10 inh 41*, SKKanGAS inh 8, tim10-1 inh 48*, NALP1 inh 13, tim10-1 confirm 36*, tim10 confirm 53* and tim23-1 conf 44*.
For Cn1c(N)c(C(=O)CSc2nnc(-c3ccccc3F)n2N)c(=O)n(C)c1=O the results were tim23-1 inh -8, NLRP3 yeast inh -20, TIM10 inh -8, SKKanGAS inh -6 and tim10-1 inh -13.
